Design in all cases: scale not given: direction of the effect not stated beside the values
For assay [1], the target named is Protein translocase subunit SecA (Escherichia coli (strain K12)) (UniProt P10408). Kind of assay: Assay to Identify E. coli SecA ATPase Inhibitors. Format: functional. The following applies: 30 µM.
The target of assay [2] is T1, Ubiquitin-activating enzyme e1, putative (Leishmania donovani (strain BPK282A1)) (UniProt E9BSI1).
T1 sequence (whole entry): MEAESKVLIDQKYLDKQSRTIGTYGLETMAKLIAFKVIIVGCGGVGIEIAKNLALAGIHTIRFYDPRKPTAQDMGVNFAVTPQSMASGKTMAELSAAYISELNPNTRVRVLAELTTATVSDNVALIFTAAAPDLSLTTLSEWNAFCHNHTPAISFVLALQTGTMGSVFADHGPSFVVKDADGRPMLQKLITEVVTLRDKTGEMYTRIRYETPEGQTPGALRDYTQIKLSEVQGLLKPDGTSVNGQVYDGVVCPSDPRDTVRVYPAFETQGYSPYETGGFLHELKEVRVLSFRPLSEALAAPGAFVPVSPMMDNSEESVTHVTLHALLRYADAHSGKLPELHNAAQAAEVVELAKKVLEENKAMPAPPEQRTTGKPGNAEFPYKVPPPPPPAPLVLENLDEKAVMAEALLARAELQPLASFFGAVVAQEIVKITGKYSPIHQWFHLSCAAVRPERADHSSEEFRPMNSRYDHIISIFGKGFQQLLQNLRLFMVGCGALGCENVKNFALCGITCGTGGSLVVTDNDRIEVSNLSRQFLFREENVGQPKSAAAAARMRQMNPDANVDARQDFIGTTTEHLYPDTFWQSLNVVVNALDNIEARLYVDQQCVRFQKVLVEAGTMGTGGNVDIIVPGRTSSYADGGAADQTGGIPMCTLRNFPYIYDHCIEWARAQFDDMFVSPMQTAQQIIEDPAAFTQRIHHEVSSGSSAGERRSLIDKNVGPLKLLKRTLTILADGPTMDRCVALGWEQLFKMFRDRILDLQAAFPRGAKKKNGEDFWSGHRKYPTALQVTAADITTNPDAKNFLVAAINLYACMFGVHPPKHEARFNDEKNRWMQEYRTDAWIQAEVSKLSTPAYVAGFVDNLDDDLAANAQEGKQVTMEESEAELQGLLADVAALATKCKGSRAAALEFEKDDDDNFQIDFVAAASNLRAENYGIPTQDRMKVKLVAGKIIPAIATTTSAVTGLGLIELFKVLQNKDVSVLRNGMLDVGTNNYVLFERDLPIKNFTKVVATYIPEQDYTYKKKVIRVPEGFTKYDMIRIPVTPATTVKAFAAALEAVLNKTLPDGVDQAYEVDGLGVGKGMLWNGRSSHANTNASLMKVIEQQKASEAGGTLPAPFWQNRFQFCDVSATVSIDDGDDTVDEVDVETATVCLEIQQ
Kind of assay: Leishmania donovani Ubiquitin Activating Enzyme (LdE1). The following applies: 30 µM. Format: functional.

Assay [3] concerns the target Sialic acid-binding Ig-like lectin 9 (Homo sapiens) (UniProt Q9Y336). The assay can be described thus: Hs-Siglec9 ALPHAscreen SOP 20170721. The following applies: 10 µM.
In the next assay the test system is Trypanosoma cruzi. Kind of assay: Trypanosoma cruzi phosphomannomutase and mannose-1-phosphate guanylyltransferase assay. The assay is classed as functional. The following applies: 10 µM.
Assay [4] concerns the target T2, Arginase-2, mitochondrial (Homo sapiens) (UniProt P78540).
T2 sequence (whole entry): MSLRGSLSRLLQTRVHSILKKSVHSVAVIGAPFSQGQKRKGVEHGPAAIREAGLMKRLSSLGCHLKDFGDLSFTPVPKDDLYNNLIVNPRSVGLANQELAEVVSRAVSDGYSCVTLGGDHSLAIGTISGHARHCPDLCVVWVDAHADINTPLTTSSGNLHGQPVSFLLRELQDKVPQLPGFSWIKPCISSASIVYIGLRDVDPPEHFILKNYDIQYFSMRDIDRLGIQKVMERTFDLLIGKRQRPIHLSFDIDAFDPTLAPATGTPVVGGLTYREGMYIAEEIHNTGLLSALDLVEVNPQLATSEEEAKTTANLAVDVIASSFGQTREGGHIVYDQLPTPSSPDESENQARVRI
Kind of assay: in vitro enzyme assay to detect the production of urea directly proportional to the activity of Arginase II. Also: in the data most compounds retested in dose-response had high values. Format: functional. Particulars: 33.3 µM.

Assay [5] addresses T3, Proteasome subunit beta (Trypanosoma cruzi) (UniProt O96673).
T3 sequence (whole entry): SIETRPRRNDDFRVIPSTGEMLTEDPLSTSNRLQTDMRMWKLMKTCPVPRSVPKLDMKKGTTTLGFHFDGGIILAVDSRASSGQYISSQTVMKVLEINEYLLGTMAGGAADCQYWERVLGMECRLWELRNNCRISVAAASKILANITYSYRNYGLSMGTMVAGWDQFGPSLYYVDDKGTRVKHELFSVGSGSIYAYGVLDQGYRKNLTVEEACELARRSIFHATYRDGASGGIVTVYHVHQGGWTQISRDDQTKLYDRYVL
Kind of assay: Trypanosoma cruzi proteasome chymotrypsin-like activity (TcProtChymo) assay. Also: in the data most compounds retested in dose-response had high values. Format: functional. The following applies: 9.37 µM.

The species named for the next assay is Homo sapiens. Kind of assay: To identify inhibition of the IFN signalling (Jak-Stat) pathway via expression of an eGFP reporter gene under the control of an IFN-stimulated response element (ISRE) containing MxA promoter. The assay is classed as functional. Particulars: 30 µM.
Assay [6] has as its target T4, Tyrosyl-tRNA synthetase, putative (Trypanosoma cruzi (strain CL Brener)) (UniProt Q4DSP6).
T4 sequence (whole entry): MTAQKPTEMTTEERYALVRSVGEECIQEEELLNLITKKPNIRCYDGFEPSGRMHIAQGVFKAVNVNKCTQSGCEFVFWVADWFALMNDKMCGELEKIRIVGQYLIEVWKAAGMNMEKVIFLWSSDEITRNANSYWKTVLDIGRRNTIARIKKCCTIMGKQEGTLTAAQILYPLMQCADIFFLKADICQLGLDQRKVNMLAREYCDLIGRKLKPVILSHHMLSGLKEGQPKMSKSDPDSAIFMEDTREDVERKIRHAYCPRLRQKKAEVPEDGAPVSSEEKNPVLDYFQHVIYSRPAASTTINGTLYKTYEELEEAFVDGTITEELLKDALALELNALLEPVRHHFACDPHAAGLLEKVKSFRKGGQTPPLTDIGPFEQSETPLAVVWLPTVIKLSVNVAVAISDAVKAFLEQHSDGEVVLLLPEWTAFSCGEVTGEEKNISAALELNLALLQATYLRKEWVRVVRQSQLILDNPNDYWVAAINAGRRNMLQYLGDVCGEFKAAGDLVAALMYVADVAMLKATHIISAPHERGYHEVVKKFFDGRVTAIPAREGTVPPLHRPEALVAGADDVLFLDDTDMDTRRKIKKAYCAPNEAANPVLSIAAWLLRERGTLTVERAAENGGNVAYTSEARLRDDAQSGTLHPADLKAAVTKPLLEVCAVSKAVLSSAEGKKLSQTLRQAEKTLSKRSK
The assay can be described thus: Trypanosoma cruzi tyrosyl tRNA synthetase (TcYRS) _High Tyrosine SOP. Also: in the data most compounds retested in dose-response had high values. Format: functional. Particulars: 30 µM.

The target in assay [7] is T4, Tyrosyl-tRNA synthetase, putative (Trypanosoma cruzi (strain CL Brener)). Kind of assay: Trypanosoma cruzi tyrosyl tRNA synthetase (TcYRS) SOP. The assay is classed as functional. The following applies: 30 µM.
Assay [8] has as its target Chromo domain-containing protein 1 (Saccharomyces cerevisiae (strain ATCC 204508 / S288c) (Baker's yeast)) (UniProt P32657). The assay can be described thus: ScCHD-1 Enzyme Inhibition Assay. Also: in the data most compounds retested in dose-response had high values. Format: functional. The following applies: 30 µM.

For part of these data: Results with a measured potency or affinity are listed apart.

Sequence of Chromo domain-containing protein 1 (Saccharomyces cerevisiae (strain ATCC 204508 / S288c) (Baker's yeast)) (P32657 whole entry, the tested form may be a part): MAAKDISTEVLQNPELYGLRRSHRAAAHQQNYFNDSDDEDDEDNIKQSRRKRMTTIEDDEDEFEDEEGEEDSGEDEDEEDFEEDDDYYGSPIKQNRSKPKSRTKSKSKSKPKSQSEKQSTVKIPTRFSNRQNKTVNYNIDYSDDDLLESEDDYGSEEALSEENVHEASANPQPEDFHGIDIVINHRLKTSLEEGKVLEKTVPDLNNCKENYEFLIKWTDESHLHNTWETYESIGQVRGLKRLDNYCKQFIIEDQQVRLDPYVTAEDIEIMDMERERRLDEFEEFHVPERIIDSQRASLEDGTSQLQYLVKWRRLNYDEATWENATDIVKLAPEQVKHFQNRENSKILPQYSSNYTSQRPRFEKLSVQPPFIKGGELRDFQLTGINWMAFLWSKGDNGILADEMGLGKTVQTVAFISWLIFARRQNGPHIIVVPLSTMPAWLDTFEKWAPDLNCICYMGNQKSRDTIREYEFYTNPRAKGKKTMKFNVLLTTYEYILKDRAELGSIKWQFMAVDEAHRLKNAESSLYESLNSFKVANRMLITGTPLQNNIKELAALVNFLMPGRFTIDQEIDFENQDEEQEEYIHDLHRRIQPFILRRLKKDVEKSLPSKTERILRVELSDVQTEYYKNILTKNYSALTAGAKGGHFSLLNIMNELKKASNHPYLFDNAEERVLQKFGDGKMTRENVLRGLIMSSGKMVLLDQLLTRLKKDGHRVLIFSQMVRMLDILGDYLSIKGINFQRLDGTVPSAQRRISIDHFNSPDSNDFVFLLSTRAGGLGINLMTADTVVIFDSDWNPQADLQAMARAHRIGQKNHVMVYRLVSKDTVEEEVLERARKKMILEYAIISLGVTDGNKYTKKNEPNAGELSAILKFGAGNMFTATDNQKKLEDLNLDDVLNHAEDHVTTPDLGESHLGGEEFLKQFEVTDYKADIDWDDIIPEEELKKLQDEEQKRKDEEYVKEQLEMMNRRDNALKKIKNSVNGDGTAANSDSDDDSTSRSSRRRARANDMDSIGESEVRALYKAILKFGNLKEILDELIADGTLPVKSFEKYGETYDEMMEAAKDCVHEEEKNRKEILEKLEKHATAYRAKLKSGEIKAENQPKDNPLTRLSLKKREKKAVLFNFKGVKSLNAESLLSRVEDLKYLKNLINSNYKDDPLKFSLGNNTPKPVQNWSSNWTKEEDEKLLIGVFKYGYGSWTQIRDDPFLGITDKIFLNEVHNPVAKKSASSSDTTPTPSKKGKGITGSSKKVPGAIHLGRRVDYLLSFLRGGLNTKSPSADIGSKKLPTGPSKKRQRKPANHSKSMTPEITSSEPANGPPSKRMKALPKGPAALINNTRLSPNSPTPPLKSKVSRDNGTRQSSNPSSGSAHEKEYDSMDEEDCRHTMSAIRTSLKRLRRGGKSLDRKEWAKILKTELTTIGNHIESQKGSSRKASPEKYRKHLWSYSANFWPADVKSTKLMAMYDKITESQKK
Sequence of Sialic acid-binding Ig-like lectin 9 (Homo sapiens) (Q9Y336 whole entry): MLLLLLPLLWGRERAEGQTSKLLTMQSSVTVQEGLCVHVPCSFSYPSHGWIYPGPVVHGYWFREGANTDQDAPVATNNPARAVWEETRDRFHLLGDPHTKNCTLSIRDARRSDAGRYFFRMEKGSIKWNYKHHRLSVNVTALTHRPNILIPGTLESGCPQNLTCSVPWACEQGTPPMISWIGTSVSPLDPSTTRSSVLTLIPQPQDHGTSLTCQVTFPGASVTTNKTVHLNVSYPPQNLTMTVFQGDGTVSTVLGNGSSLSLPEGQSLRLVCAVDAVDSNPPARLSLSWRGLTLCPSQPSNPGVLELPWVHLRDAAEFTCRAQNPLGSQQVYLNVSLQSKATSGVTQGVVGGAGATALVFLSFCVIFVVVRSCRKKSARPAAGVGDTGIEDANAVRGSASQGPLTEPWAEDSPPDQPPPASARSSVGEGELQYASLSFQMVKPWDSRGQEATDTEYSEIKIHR
Sequence of Protein translocase subunit SecA (Escherichia coli (strain K12)) (P10408 whole entry): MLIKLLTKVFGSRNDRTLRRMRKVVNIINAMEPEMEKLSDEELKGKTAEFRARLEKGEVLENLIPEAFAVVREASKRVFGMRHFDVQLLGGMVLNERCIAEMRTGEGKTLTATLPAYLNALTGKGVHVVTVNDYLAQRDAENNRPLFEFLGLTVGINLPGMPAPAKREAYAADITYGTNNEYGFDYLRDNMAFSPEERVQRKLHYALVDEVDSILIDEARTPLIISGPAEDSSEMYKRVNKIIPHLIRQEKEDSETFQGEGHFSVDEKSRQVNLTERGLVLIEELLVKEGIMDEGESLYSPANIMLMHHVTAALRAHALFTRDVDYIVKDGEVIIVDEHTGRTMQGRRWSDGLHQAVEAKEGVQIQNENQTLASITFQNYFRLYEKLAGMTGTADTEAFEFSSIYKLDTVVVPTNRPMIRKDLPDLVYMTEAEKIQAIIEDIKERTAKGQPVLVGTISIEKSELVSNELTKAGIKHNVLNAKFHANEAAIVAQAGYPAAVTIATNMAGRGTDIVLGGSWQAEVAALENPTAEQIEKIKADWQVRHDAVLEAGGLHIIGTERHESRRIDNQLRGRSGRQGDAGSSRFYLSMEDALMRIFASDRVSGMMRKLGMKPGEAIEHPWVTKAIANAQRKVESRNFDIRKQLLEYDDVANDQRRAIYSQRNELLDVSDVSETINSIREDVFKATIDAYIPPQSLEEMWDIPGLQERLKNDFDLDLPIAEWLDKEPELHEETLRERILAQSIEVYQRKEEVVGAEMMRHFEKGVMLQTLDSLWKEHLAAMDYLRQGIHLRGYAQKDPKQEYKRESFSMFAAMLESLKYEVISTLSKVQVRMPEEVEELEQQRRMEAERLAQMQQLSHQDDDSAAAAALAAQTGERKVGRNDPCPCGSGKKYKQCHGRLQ

In the case of `Cc1cc(-c2nn(C)c(Cl)c2CN2CCOCC2CC(=O)O)no1` (stereo not given), the Percent Effect in assay [1] was -6.59%; in [2] it was 10.8%; in assay [3], 10.3%; with Trypanosoma cruzi, 5.92%; in assay [4], 15.7%; in assay [5], 12.2%. For the same compound, the Percent Effect is 22.2% in the assay listed under Homo sapiens, 7.98% in [6], 12.2% in [7] and -0.504% in [8].

As to `Cc1occc1C(=O)NCc1ccc(N2CCCC(C(N)=O)C2)cc1` (stereo not given), the Percent Effect in assay [1] was -2.46%; in [2] it was 8%; in assay [3], -3.46%; in the assay with Trypanosoma cruzi it was -3.61%; in assay [4], 10.6%; in assay [5] it was 13%. Moreover, the Percent Effect in the assay filed under Homo sapiens is 16.5%; in assay [6], 2.63%; in assay [7], 7.69%; in assay [8] it was -9.94%.

As to `Cc1cc(CN(C)C(=O)c2ccc(F)cc2Br)no1`, the Percent Effect in [1] is -3.65%; in assay [2], 10.3%; in assay [3], -16.2%; in the assay with Trypanosoma cruzi it was -5.35%; in [4], -1.23%; in assay [5], 15.3%. Also, the Percent Effect is 28.1% in the assay filed under Homo sapiens, 3.35% in assay [6], 10.8% in assay [7] and -3.45% in [8].

In the case of `Cc1cnn(CC2CCCN2CC(=O)Nc2nc(C)cs2)c1` (stereo not given), the Percent Effect in [1] is -2%; in assay [2], 7.79%; in assay [3], 11.1%; in the assay with Trypanosoma cruzi, 0.746%; in assay [4], 5.12%; in [5], -1.4%. The Percent Effect in the assay listed under Homo sapiens is 2.04%; in assay [6], 12.8%; in [7], 21.2%; in assay [8] it was -5.41%.

With `CCC(=O)N1CCC(Cc2nccnc2Nc2ccccn2)CC1`, the Percent Effect in assay [1] is -5.27%; in assay [2] it was 4%; in [3], -4.87%; in the assay on Trypanosoma cruzi it was 1.58%; in assay [4], -1.77%; in assay [5], -5.91%. Besides, the Percent Effect in the assay filed under Homo sapiens was 18.1%; in assay [6] it was -4.23%; in [7] it was -2.5%; in assay [8], -20%.

For the compound `Cc1nn2cccnc2c1C(=O)N1CCCC(Nc2ccccc2)C1` (stereo not given), the Percent Effect was -3.41% in assay [1]; 0% in assay [2]; 1% in assay [3]; -0.803% with Trypanosoma cruzi; 7.54% in assay [4]; -2.46% in assay [5]. The Percent Effect in the assay listed under Homo sapiens was -3.46%; in assay [6], 5.79%; in [7], 5.13%; in [8] it was 8.56%.

As for `O=C(CCc1cc2n(n1)CCN(Cc1ncc[nH]1)C2)N1CCCC1`, the Percent Effect in assay [1] is -3.73%; in [2], 18.9%; in assay [3], 0.852%; in the assay on Trypanosoma cruzi, 1.07%; in assay [4], 13.6%; in [5] it was 14.4%. For the same compound, the Percent Effect in the assay listed under Homo sapiens is 15.1%; in assay [6] it was 4.79%; in assay [7], 19.5%; in [8], -1.96%.

With `Cc1ncc2c(n1)CN(CCCc1nc3ccccc3o1)CC2`, the Percent Effect is -8.07% in [1]; 10.7% in [2]; 3.45% in [3]; 0% in the assay on Trypanosoma cruzi; -3.1% in [4]; 8.91% in assay [5]. Besides, the Percent Effect is -14.7% in the assay listed under Homo sapiens, 22.6% in [6], 28.2% in assay [7] and -7.47% in assay [8].

As for `CNc1cncc(C2CCCN2C(=O)c2ccc3oc(C)cc3c2)n1` (stereo not given), the Percent Effect in [1] is -2.25%; in [2] it was 12%; in assay [3] it was -1.38%; in the assay on Trypanosoma cruzi, 3.35%; in [4], -1.33%; in [5] it was 16.6%. Also, the Percent Effect in the assay filed under Homo sapiens was -2.62%; in assay [6], 3.17%; in assay [7], 7.5%; in [8], -26.1%.

For `CCn1nc(C)c(CCNC(=O)C2CCCN(C(=O)N(C)C)C2)c1C` (stereo not given), the Percent Effect is -5.72% in [1]; 0% in assay [2]; -0.0434% in [3]; -2.04% in the assay on Trypanosoma cruzi; 1.05% in assay [4]; 14.6% in assay [5]. Besides, the Percent Effect was 8.52% in the assay listed under Homo sapiens, 3.72% in assay [6], 4.88% in assay [7] and -3.32% in assay [8].

In the case of `CCc1nnc2n1CCN(Cc1nc(-c3ccoc3)no1)C2`, the Percent Effect in assay [1] is -4.35%; in assay [2], 5.13%; in assay [3], 5.33%; with Trypanosoma cruzi, 4.22%; in assay [4], 1.64%; in assay [5], 9.47%. The Percent Effect in the assay listed under Homo sapiens was -10.4%; in assay [6] it was 12%; in assay [7], 22.9%; in [8], -4.51%.

In the case of `COc1ccccc1NC(=O)CSC1CCc2ccccc2NC1=O` (stereo not given), the Percent Effect is -4.52% in [1]; 13.5% in assay [2]; 8.46% in assay [3]; 4.17% with Trypanosoma cruzi; 17.1% in assay [4]; 18.3% in assay [5]. Besides, the Percent Effect in the assay listed under Homo sapiens was 13%; in assay [6] it was 5.85%; in assay [7], 17.1%; in assay [8], -4.97%.

The values above are taken from ChEMBL document CHEMBL3988442, “University of Dundee, Small-Polar-MMV Screening Library” (2021).
